About 83,000 compounds went through this panel and 20% of them were active in at least one assay; those are over-represented in the sample as a whole.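 Each cell line was grown in a 96-well plate and treated with one concentration of compound for 48 hours. Values below 10 were considered active.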 Unmarked numbers belong to inactive results. Active and inactive are the calls of the source.

Consider eight molecules from PubChem BioAssay (NCI).

What all share (assay): NCI-60 one-dose screen, 48 h (100 = growth as untreated, 0 = no growth, -100 = all killed)
Conditions in all cases: 10 µM unless noted

In test [1] the test system is DU-145 prostate.
In test [2] the test system is K-562 leukemia.
Test [3] deals with MALME-3M melanoma.
For test [4], the system named is MDA-MB-231 breast.
Test [5] has as its system RXF 393 renal.
For test [6], the system named is SF-268 CNS.
The test system of test [7] is SF-295 CNS.
For test [8], the system named is SF-539 CNS.
Test [9] has as its system UACC-257 melanoma.
For test [10], the system named is M14 melanoma.
For test [11], the system named is HCT-15 colon.
For test [12], the system named is HT29 colon.
Test [13] has as its system SNB-75 CNS.
The subject of test [14] is SNB-19 CNS.
The test system of test [15] is U251 CNS.
The test system of test [16] is PC-3 prostate.
The test system of test [17] is SK-MEL-5 melanoma.
Test [18] deals with UACC-62 melanoma.
Test [19] deals with LOX IMVI melanoma.
The test system of test [20] is SK-MEL-28 melanoma.

On to `CN(C)c1ccc(Nc2cc(-c3cccc(OC(F)(F)F)c3)nc3ccc(N4CCCC4)cc23)cc1`, for which the growth in test [1] is 50.3%; in test [2] it was -20.9% (active); in test [3], -90.4% (active); in test [4] it was 12.3%; in test [5], 88.8%; in test [6], -13.4% (active). The growth was 108% in test [7]; 91.6% in test [8]; 14.1% in test [9]; -76.3% (active) in [10]; -45.5% (active) in test [11]; -12.8% (active) in test [12]. The growth was 55% in test [13]; 66% in test [14]; -59.2% (active) in [15]; 18% in test [16]; 96.3% in test [17]; 90.1% in [18]. The growth is -73.7% (active) in test [19] and -85.3% (active) in test [20].
In the case of `CCOC(=O)/C=C1\S/C(=N\Nc2cc(=O)[nH]c3ccc(Cl)cc23)N(c2ccccc2)C1=O`, the growth was 96.7% in test [1]; 54.1% in test [2]; 92.6% in [3]; 92.2% in [4]; 77.2% in test [5]; 96% in [6]. Also, the growth in [7] is 102%; in test [8], 99.6%; in [9] it was 95.6%; in [10], 87.3%; in test [11], 74.5%; in test [12] it was 102%. In addition, the growth in test [13] was 87.5%; in [14], 90.6%; in test [15] it was 89.9%; in test [16], 85.4%; in test [17], 98.9%; in test [18], 89.4%. The growth in test [19] is 84.4%; in test [20] it was 101%.
`O=S(=O)(Nc1ccccc1)c1ccc(C2CC3(Cl)C(Cl)=C(Cl)C2(Cl)C3(Cl)Cl)cc1` (stereo not given): the growth in [1] is 66.4%; in test [2], 27%; in test [3] it was 35.1%; in test [4], 59.3%; in [5] it was 32.9%; in test [6] it was 57.2%. Further, the growth is 8.38% (active) in test [7]; 72.9% in test [8]; 36.8% in [9]; 52.6% in test [10]; 50.6% in test [11]; 35.2% in [12]. The growth in test [13] was 69.6%; in test [14], 77.6%; in test [15] it was 39.8%; in [16], 13.5%; in [17], 60.7%; in test [18] it was 43.6%. For the same molecule, the growth in test [19] is 39%; in test [20], 68.3%.
Consider `O=C(OCc1ccc2cccc(O)c2n1)N1CCN(C(=O)c2cc3cc(F)ccc3[nH]2)CC1`, for which the growth is -83.9% (active) in test [1]; 1.96% (active) in [2]; -93.2% (active) in [3]; -81.6% (active) in test [4]; -93.1% (active) in [5]; -73.4% (active) in test [6]. The growth in test [7] was 54.7%; in test [8], -98.3% (active); in [9] it was -41.4% (active); in test [10], -77.7% (active); in test [11] it was -36.4% (active); in test [12] it was -70.4% (active). The growth in [13] was -45.2% (active); in [14] it was 47.1%; in test [15], -87.2% (active); in test [16], -43.9% (active); in test [17] it was -79.6% (active); in [18] it was -93.8% (active). The growth in test [19] was -91.8% (active); in [20], -91.2% (active).
Consider `CN1CCN(C(=O)OCc2ccc3c(Cl)cc(Cl)c(O)c3n2)CC1`, for which the growth is 56.3% in [1]; 18.1% in [2]; 81% in test [3]; 90.5% in test [4]; 71.3% in [5]; 53.3% in test [6]. Moreover, the growth in test [7] was 45.3%; in test [8], 66.2%; in test [9], 89.3%; in test [10] it was 55.4%; in test [11], 22.8%; in [12] it was 103%. For the same molecule, the growth in test [13] was 70.7%; in test [14] it was 53.3%; in test [15] it was 36.6%; in test [16] it was 44.1%; in test [17], 49.6%; in test [18], 60%. Besides, the growth in [19] is 49.3%; in test [20], 67.1%.
As for `CO[C@]12C=C/C(=C(/C(=O)OCc3cccnc3)C(=O)CCCCCCCC[C@@]3(OC)C=C/C(=C(/C(=O)OCc4cccnc4)C(=O)CCCCCCCC1)O3)O2`, the growth in test [1] was 20%; in test [2], 1.46% (active); in test [3], -31.2% (active); in test [4] it was 13.9%; in test [5], -87.2% (active); in test [6], 9% (active). For the same molecule, the growth in test [7] was -0.607% (active); in test [8] it was 3% (active); in test [9], 33.6%; in test [10] it was 3.57% (active); in [11], 2.29% (active); in test [12] it was 14.5%. For the same molecule, the growth is 55% in [13]; 33.7% in test [14]; 20.3% in test [15]; 8.77% (active) in test [16]; -59.1% (active) in test [17]; -54% (active) in test [18]. Further, the growth in [19] is -35.9% (active); in test [20] it was -5.65% (active).
On to `O=C1c2cccc3cccc(c23)C(=O)N1N1C(=O)c2cccc3c(N4CCOCC4)ccc(c23)C1=O`, for which the growth was 110% in [1]; 102% in [2]; 78.8% in [3]; 76.3% in test [4]; 93.4% in test [5]; 96.2% in [6]. For the same molecule, the growth is 90.7% in test [7]; 101% in test [8]; 96.7% in test [9]; 90% in [10]; 101% in test [11]; 107% in [12]. The growth in test [13] was 58.5%; in test [14] it was 87.8%; in [15], 90.7%; in test [16], 91.2%; in test [17] it was 101%; in test [18], 90.5%. The figures for the growth in test [19] and in [20] were 90.2% and 102%, respectively.
In the case of `C/C(=N/O)c1ccc(F)cc1`, the growth in test [1] was 5.59% (active); in [2], 92.7%; in test [3] it was 130%; in test [4] it was 88%; in test [5], 64.1%; in test [6] it was 102%. For the same molecule, the growth was 75% in test [7]; 119% in test [8]; 95.3% in test [9]; 94.9% in [10]; 11.5% in [11]; 16.5% in test [12]. Moreover, the growth in [13] is 123%; in [14], 87.8%; in [15] it was 83.2%; in test [16] it was 75.5%; in test [17], 89.2%; in test [18], 78.3%. Moreover, the growth in test [19] is 69.5%; in test [20], 126%.
